Results on five compounds are retold here after PubChem BioAssay.

The term inhibition denotes the drop in the measured response relative to a control, in per cent.

Where “and” joins values, the source holds several entries; their conditions need not be identical. Identical values can stand only once. Calls of active or inactive are those of the source.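 Rule for the calls, unless noted: active = inhibition at or above 50% relative to wild type and mutant plate controls; inactive = inhibition below 50%.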

A short description of assay [1]: inhibitors of TNFa-induced NFkB p65 translocation, primary screen, imaging, HUVEC, MLSMR starter and 10KST1 sets (AID 438;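 active = inhibition above 20% together with a positive visual image hit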;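 note: compound added about 3h40 before a 20 min TNFalpha stimulation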;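 for inhibition: signal is the nuclear over cytoplasmic p65 intensity ratio per well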). Particulars: HUVEC TNFa-induced p65 nuclear translocation; cell count: measured here: nuclei count (cytotoxicity indicator), at 2.08 µM unless noted; inhibition: at 2 µM, stronger effect = higher value unless noted.
The nature of assay [2]: reduction of polyQ htt aggregates in cells – imaging, exon1htt(103Q)mCFP cells, high-content imaging, primary screen (AID 483;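 active = visual image review flags a hit and inhibition of aggregation exceeds 20%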;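 note: compound exposure lasted 3 days before fixation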;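 for nuclei count: percent of the per-plate median nuclei count of sample wells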). Particulars: exon1htt(103Q)mCFP cell line, aggregate imaging, at 2 µM; inhibition of aggregation: stronger effect = higher value; nuclei count: measured here: cell count, toxicity.
The nature of assay [3]: endothelial E-selectin expression blockers – imaging, HUVEC, immunofluorescence, MLSMR starter and 10KST1 sets, primary screen (AID 487;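 active = visually confirmed hit in the image check and inhibition above 20%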;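 for inhibition: signal is fraction of cell area covered by stained E-selectin grains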;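 for nuclei count: 100% = median nuclei count of all wells on the same plate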). Particulars: HUVEC TNFalpha-induced E-selectin immunofluorescence imaging, at 2 µM; inhibition: stronger effect = higher value; nuclei count: measured here: cell number, toxicity.
Assay [4] in a line: Primary imaging screen for DUSP6 inhibitors that restore phospho-Erk in transfected HeLa cells, chemical complementation (AID 609;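 active = compounds giving at least 50% inhibition in the cell-based MKP-3 phosphatase rescue imaging test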;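 for inhibition: phospho-Erk level distribution per well compared with pooled transfected vehicle control wells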). To be noted: HeLa MKP-3 transfected, phospho-Erk imaging KS statistic, at 10 µM.
In assay [5] the target is Dual specificity protein phosphatase 6 (Homo sapiens) (UniProt Q16828). The assay is described as above. Particulars: HeLa MKP-3 transfected, phospho-Erk imaging KS statistic, at 10 µM, stronger effect = higher value.
Sequence of Dual specificity protein phosphatase 6 (Homo sapiens) (Q16828 whole entry, looked up): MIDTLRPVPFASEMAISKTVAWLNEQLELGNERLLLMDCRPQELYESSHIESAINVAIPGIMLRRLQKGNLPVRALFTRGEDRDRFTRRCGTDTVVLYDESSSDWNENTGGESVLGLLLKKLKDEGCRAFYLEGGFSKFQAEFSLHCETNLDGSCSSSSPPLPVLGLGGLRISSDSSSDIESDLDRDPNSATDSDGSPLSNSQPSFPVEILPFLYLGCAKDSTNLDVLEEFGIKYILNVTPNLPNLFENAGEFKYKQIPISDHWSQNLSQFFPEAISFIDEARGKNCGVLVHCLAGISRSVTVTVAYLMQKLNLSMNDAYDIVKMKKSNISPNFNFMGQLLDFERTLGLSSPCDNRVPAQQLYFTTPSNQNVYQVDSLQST
Assay [6] addresses Voltage-gated potassium channel subunit beta-2 (Rattus norvegicus) (UniProt P62483). As to the kind of experiment: inhibitors of rat Kvbeta2 reductase activity – biochemical, NADPH fluorescence, primary screen (AID 622;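 active = fluorescence slope higher than the sample average by over 3 SD, cut at about -0.22 in these data, passing the limit was not always enough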;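 note: slope of raw intensity against log time taken from 70 to 1610 s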). To be noted: recombinant KvBeta, 4-cyanobenzaldehyde reduction, at 10 µM, stronger effect = higher value.
Assay [7] has the same target. As to the kind of experiment: enhancers of rat Kvbeta2 NADPH turnover – biochemical, NADPH fluorescence, primary screen (AID 623;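 active = NADPH fluorescence slope more negative than the mean of all samples by about 3 SD, 99.7% confidence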;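 note: fluorescence intensity change per second fitted from 20 to 320 s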). To be noted: Recombinant KvBeta, NADPH fluorescence decrease slope, 10 min; at 10 µM; stronger effect = lower value.
Assay [8] has as its target Alpha-2C adrenergic receptor (Homo sapiens) (UniProt P18825). As to the kind of experiment: compounds altering alpha2C-coupled GIRK flux – cell-based, HEK293 alpha2C/GIRK1/2, thallium flux, primary screen (AID 624;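 active = fluorescence slope after compound addition differing from the mean of all screened samples at 99.7% confidence, in either direction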;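 note: slope of fluorescence ratio to pre-addition baseline per second over 15 to 24 s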). Particulars: thallium flux BTC fluorescence, at 10 µM, actives lie on both sides.
Assay [9] is described as follows: inhibitors of larval lipid processing in zebrafish, primary screen, whole organism, PED6 fluorescence, gall bladder and intestine (AID 686;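 active = a full or partial loss of lipid-probe fluorescence in the fish gall bladder, intestine or both, judged by eye; inactive = no fluorescence loss, or compound toxic to the fish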;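 note: larvae 5 to 7 days old with five fish per well; signal comes from phospholipase A2 cleavage of quenched PED6 carried via bile; overnight exposure to compound and PED6 before scoring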). To be noted: Zebrafish larvae PED6 lipid processing, fluorescence scoring.
Assay [10] in a line: loss of swimming-algae plug formation – whole organism, Chlamydomonas reinhardtii, WT vs cilia-less mutant, absorbance, 96-well, primary screen (AID 463189).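 Note: 0% = wild type cc124 cells in DMSO and 100% = ciliumless bld1 mutant cells.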 Particulars: Chlamydomonas reinhardtii gravitaxis, OD600 absorbance, 2 days; at 10 µM; stronger effect = higher value.
The nature of assay [11]: blockers of RIG-like receptor reporter activation – cell-based, Sendai virus stimulus, luciferase, 10K MLSCN set, TLR/RLR signaling modifier project, primary screen (AID 602276;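 active = inhibition at or above 50% at 10 µM; inactive = inhibition below 50%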;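 note: firefly luciferase from ISG56 promoter only with Renilla not read in this screen; 0% = Sendai virus plus DMSO and 100% = medium plus DMSO without virus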). To be noted: HEK293 RL24 IRF3 luciferase reporter, at 10 µM, stronger effect = higher value. A general note: A reporter such as luciferase makes a cellular process visible.
Assay [12] in a line: TLR3 IRF3 reporter activation blockers – cell-based, poly I:C stimulus, luciferase, 10K MLSCN set, primary screen (AID 602277;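 active = inhibition of the reporter signal at or above 50%; inactive = inhibition below 50%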). Particulars: HEK293-TLR3 RL24 IRF3 luciferase reporter, at 10 µM, stronger effect = higher value.
The mark [13] stands for this setting: measured here: cell density z-score.
Setting [14] is: measured here: nuclear c-Myc green intensity z-score.
Setting [15] is: measured here: nuclear pErk red intensity z-score, stronger effect = higher value.

Sequence of Voltage-gated potassium channel subunit beta-2 (Rattus norvegicus) (P62483 whole entry, looked up): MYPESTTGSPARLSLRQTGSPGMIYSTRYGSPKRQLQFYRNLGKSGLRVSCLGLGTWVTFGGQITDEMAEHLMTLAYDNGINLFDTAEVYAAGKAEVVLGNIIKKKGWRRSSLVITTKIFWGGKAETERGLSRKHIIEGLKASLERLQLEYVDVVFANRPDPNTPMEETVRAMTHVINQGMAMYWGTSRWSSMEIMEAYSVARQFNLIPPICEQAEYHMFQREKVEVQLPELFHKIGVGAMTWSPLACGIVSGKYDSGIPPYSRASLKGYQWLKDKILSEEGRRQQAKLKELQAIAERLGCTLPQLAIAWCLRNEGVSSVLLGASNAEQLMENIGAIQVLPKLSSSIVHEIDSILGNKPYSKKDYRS
Sequence of Alpha-2C adrenergic receptor (Homo sapiens) (P18825 whole entry, looked up): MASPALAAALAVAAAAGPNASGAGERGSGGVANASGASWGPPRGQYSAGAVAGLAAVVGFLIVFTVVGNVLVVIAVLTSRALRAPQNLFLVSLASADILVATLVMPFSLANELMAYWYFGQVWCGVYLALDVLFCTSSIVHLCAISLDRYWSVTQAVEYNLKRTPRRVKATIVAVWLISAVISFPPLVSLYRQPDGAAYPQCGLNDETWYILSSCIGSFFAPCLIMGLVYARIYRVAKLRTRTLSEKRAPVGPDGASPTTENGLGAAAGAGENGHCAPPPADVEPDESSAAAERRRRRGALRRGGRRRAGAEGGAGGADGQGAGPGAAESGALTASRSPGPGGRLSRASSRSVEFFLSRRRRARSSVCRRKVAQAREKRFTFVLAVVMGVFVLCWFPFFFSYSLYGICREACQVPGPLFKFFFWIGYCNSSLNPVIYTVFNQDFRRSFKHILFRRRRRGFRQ

As for `NCC1(CC(=O)O)CCCCC1`, in assay [1], the cell count was 645. Also, the inhibition in [1] was -5.2% (inactive); in [3], -78.6% (inactive); in assay [5], 1.38% (inactive); in assay [10], 4.56% (inactive) and -5.83% (inactive); in assay [11], -3.61% (inactive); in assay [12], 3.7% (inactive). The inhibition of aggregation in assay [2] was -6.5% (inactive). For the same compound, the nuclei count in assay [2] was determined as 100%; in [3], 116%. In addition, the z-score in assay [4] (setting [13]) was -0.493; in assay [4] (setting [14]) it was 0.124; in [4] (setting [15]), -0.808. Also, the fluorescence slope in assay [6] was -0.493 (inactive). For the same compound, in assay [7], the NADPH fluorescence slope is -3.2e-05 (inactive). In addition, the slope in [8] is 0.00518 (inactive). Moreover, the compound was classed as inactive in [9].

`CNCCc1c[nH]c2ccccc12` had a cell count in [1] of 615. In addition, the inhibition is -10.3% (inactive) in assay [1]; -70.6% (inactive) in assay [3]; -6.41% (inactive) in assay [5]; 1.04% (inactive) in [10]; 25.5% (inactive) in assay [11]; 49.1% (inactive) in assay [12]. The inhibition of aggregation in [2] is 3.8% (inactive). Also, the results for the nuclei count in assay [2] and in assay [3] were 103% and 127%, respectively. Besides, the z-score in assay [4] (setting [13]) is -0.539; in assay [4] (setting [14]), -0.571; in [4] (setting [15]), -0.457. The fluorescence slope in assay [6] is -0.506 (inactive). Besides, the NADPH fluorescence slope in [7] was 2.2e-05 (inactive). Besides, the slope in assay [8] is 0.00539 (inactive). Also, the outcome in [9] was inactive.

Turning to `C=C1CC[C@@]2(O)[C@H]3Cc4ccc(O)c5c4[C@@]2(CCN3CC2CC2)[C@H]1O5`, the cell count in assay [1] is 527. Further, the inhibition in assay [1] was 0.1% (inactive); in assay [3] it was -20.4% (inactive); in [5] it was 14.6% (inactive); in assay [10], -15.6% (inactive); in assay [11], -6.04% (inactive); in assay [12], 25% (inactive). Also, the inhibition of aggregation in [2] was -9.9% (inactive). The nuclei count turned out to be 99.2% in assay [2] and 109% in assay [3]. In addition, the results for the z-score in [4] (setting [13]), in assay [4] (setting [14]) and in assay [4] (setting [15]) were 0.737, 1.29 and -0.809, respectively. Also, the fluorescence slope in assay [6] is -0.469 (inactive). Also, the NADPH fluorescence slope in [7] is -4e-05 (inactive). Further, the slope in assay [8] was 0.00496 (inactive). The outcome in assay [9] was inactive.

The compound `CCCCCCn1c(O)c(C=NC2CCN(Cc3ccccc3)CC2)c(=O)[nH]c1=O` gave a cell count in assay [1] of 592. Moreover, the inhibition in assay [1] was -3.3% (inactive); in [3] it was -34.2% (inactive); in [5] it was 19.3% (inactive); in assay [10] it was 25.8% (inactive); in [11], 11.7% (inactive); in [12], -13.6% (inactive). For the same compound, in assay [2], the inhibition of aggregation was -17.9% (inactive). Besides, the nuclei count was 112% in assay [2] and 131% in [3]. Moreover, the z-score in [4] (setting [13]) is 2; in [4] (setting [14]), -0.0485; in assay [4] (setting [15]), 0.697. Moreover, the fluorescence slope in [6] was -0.332 (inactive). Moreover, in [7], the NADPH fluorescence slope was -2.2e-05 (inactive). For the same compound, the slope in assay [8] was 0.0054 (inactive). For the same compound, in [9], the result was inactive.

In turn, `CN1C(=O)CN=C(c2ccc(Cl)cc2)c2cc(Cl)ccc21` came in with a cell count in [1] of 702. The inhibition was -2.8% (inactive) in assay [1]; -88.1% (inactive) in assay [3]; -6.41% (inactive) in assay [5]; -0.225% (inactive) in [10]; 0.552% (inactive) in assay [11]; 32% (inactive) in assay [12]. Besides, the inhibition of aggregation in assay [2] was -25.6% (inactive). In addition, the nuclei count in [2] stood at 108%; in assay [3], 128%. For the same compound, the results for the z-score in assay [4] (setting [13]), in assay [4] (setting [14]) and in [4] (setting [15]) were 0.107, -0.617 and 0.523, respectively. The fluorescence slope in assay [6] is -0.442 (inactive). Further, in assay [7], the NADPH fluorescence slope was -4.1e-05 (inactive). For the same compound, in [8], the slope is 0.00345 (inactive). Further, the outcome in [9] is “inactive; toxic”.
